Data from publication PMC5540273 (PLoS ONE, 2017).

tested on: NEK4; details: concentration: 1 μM, replicates: in singlicate; n = 1
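Note: KINOMEscan kinase panel screen.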

`Clc1ccc(-c2nn3ncccc3c2-c2ccnc(Nc3ccc4c(c3)OCCO4)n2)cc1` [GW829116] and `Fc1ccc(-c2ncn(C3CCNCC3)c2-c2ccnc(Oc3ccc(-c4ccccc4)cc3)n2)cc1` [SB-245391] are the same in “%Inh” value: 0% for the first, 0% for the second.

Going from `Cl.Cl.NCC(C(=O)Nc1cc(Br)c(-c2ccnc3[nH]ccc23)s1)c1ccccc1` (stereo not drawn) [GSK1269851] to `O=C(Nc1ccccc1F)NC1CCN(c2ccnc(Nc3ccc(F)cc3)n2)CC1` [GSK1379800], the “%Inh” value falls from 15% to 0%.

With `COc1cccc(C2=C(Nc3ccc(Cl)c(C(=O)O)c3)C(=O)NC2=O)c1` [SB-390769] the “%Inh” value was 38%.

tested on: NEK5; details: concentration: 1 μM, replicates: in singlicate; n = 1

`CCCCc1nn2ncccc2c1-c1ccnc(Nc2ccc(N3CCN(C)CC3)cc2)n1` [GW684941] and `Clc1ccc(-c2nn3ncccc3c2-c2ccnc(Nc3ccc4c(c3)OCCO4)n2)cc1` [GW829116] are the same in “%Inh” value: 0% for the first, 0% for the second.

Going from `Cc1ccc(S(=O)(=O)Nc2ccc(Nc3nccc(Nc4cccc5[nH]ncc45)n3)cc2)cc1` [GSK581271] to `Cl.c1ccc(-c2ccc3c(Nc4ccc5[nH]ncc5c4)ccnc3c2)nc1` [GW440137], the “%Inh” value rises from 5% to 13%.

`CN(C)Cc1ccc(-c2ccc3c(Nc4ccc(Oc5ccccn5)cc4)ccnc3c2)o1` [GW567148] and `Cl.c1ccc(-c2ccc3c(Nc4ccc5[nH]ccc5c4)ccnc3c2)nc1` [GW440138] are the same in “%Inh” value: 0% for the first, 0% for the second.

First: Cc1cccc(Nc2nc(N[C@H]3CCNC3)ncc2C(N)=O)c1.Cl [GSK2197149]
Second: Cc1ccc(C)c(NC(=O)NC2CCN(c3ccnc(Nc4ccc(F)cc4)n3)C2)c1 (stereo not drawn) [GSK1379720]
The “%Inh” value of the first is higher: 8% for the first, 4% for the second.

First: Cc1ccc(C(=O)N2CC[C@@H](O)C2)cc1-n1c(C)cc(OCc2ccc(F)cc2F)c(Br)c1=O
Second: Cn1cc(-c2ccc3c(c2)CCN3C(=O)Cc2cccc(F)c2)c2c(N)ncnc21 [GSK2603358]
The “%Inh” value of the first is lower: 0% for the first, 28% for the second.

Compared with `O=C(O)C(F)(F)F.O=C(O)C(F)(F)F.O=c1[nH]ccc2nc(N[C@@H]3CCCNC3)nc(Nc3ccc(S(=O)(=O)N4CCOCC4)cc3)c12` [GSK2177277], `O=C(Nc1ccccc1F)NC1CCN(c2ccnc(Nc3ccc(F)cc3)n2)CC1` [GSK1379800] is lower in “%Inh” value: 51% for the first, 33% for the second.

First: Cc1cccc(NC(=O)Nc2ccc(Oc3ncnc4ccn(C)c34)cc2)c1
Second: COc1cccc(C(=O)Nc2cccc(Oc3ccc4nc(NC(=O)C5CC5)cn4n3)c2)c1
The “%Inh” value of the first is lower: 0% for the first, 23% for the second.

`COc1ccc(-c2coc3ccc(-c4nnc(SCc5ccc(OC)c(C(F)(F)F)c5)o4)cc23)cc1` and `COC(=O)Nc1nc2cc(Oc3ccc(NC(=O)Nc4cc(C(F)(F)F)ccc4F)cn3)ccc2[nH]1.Cl.Cl` [GW681170] are the same in “%Inh” value: 0% for the first, 0% for the second.

First: CC(C)c1nc(-c2cccc(NS(=O)(=O)c3c(F)cccc3F)c2F)c(-c2ccnc(Nc3ccc(N4CCOCC4)nc3)n2)s1 [GSK2008607]
Second: CCS(=O)(=O)c1ccc(OC)c(Nc2nccc(-c3c(-c4cccc(NC(=O)c5c(F)cccc5F)c4)nn4ncccc34)n2)c1 [GSK326180]
The “%Inh” value of the first is higher: 26% for the first, 15% for the second.

First: O=C(Nc1cccc(-c2nn3ncccc3c2-c2ccnc(Nc3ccccc3)n2)c1)c1c(F)cccc1F [GSK198271]
Second: COc1cc(Nc2nccc(-c3c(-c4cccc(NC(=O)c5c(F)cccc5F)c4)nn4ccccc34)n2)cc(OC)c1OC [GSK323521]
The “%Inh” value of the first is lower: 0% for the first, 22% for the second.

`O=c1[nH]cc(-c2ccc(N3CCOCC3)cc2)c2sc(-c3cn[nH]c3)cc12` [GSK2276055] and `COc1cc2c(cc1OCCN1CCNCC1)ncc1c3ccc(C#N)cc3[nH]c21` are the same in “%Inh” value: 0% for the first, 0% for the second.

Going from `Cl.Cl.NCC(NCc1ccc(-c2ccnc3[nH]ccc23)s1)c1ccccc1` (stereo not drawn) [GSK1321565] to `Cl.Cl.NCC(C(=O)Nc1cc(Br)c(-c2ccnc3[nH]ccc23)s1)c1ccccc1` (stereo not drawn) [GSK1269851], the “%Inh” value falls from 10% to 0%.

Compared with `COc1cccc(-c2ccc3c(NC(=O)C4CC4)n[nH]c3n2)c1` [SB-710903], `O=C(Nc1n[nH]c2cc(-c3ccoc3)ccc12)C1CC1` [SB-738481] is lower in “%Inh” value: 6% for the first, 0% for the second.

Compared with `CSc1cccc2c(-c3ccncn3)c(-c3ccc(F)cc3)nn12` [GW514786], `Fc1ccc(-c2ncn(C3CCNCC3)c2-c2ccnc(Oc3ccc(-c4ccccc4)cc3)n2)cc1` [SB-245391] is lower in “%Inh” value: 7% for the first, 4% for the second.

Going from `C[C@@H](Oc1cc(-n2cnc3cc(-c4ccnc(NCCS(C)(=O)=O)c4)ccc32)sc1C(N)=O)c1ccccc1Cl` [GSK907232] to `CN(C)S(=O)(=O)c1cc(-c2ccc3nccc(-c4cccc(S(N)(=O)=O)c4)c3c2)cnc1N` [GSK1669921], the “%Inh” value falls from 89% to 0%.

Compared with `Cn1cc(-c2[nH]c3cc(NC(=O)[C@H](N)C4CCCCC4)cc4c3c2C=NNC4=O)cn1`, `COc1cccc(C2=C(Nc3ccc(Cl)c(C(=O)O)c3)C(=O)NC2=O)c1` [SB-390769] is lower in “%Inh” value: 54% for the first, 3% for the second.

Compared with `CCn1c(-c2nonc2N)nc2c(C#CC(C)(C)O)ncc(OCCCCN)c21.O=C(O)C(F)(F)F.O=C(O)C(F)(F)F` [GSK507274], `CCn1c(-c2nonc2N)nc2c(C#CC(C)(C)O)nc(OC[C@H](N)c3ccccc3)cc21` [GSK943949] is lower in “%Inh” value: 11% for the first, 0% for the second.

Going from `Nc1n[nH]c2cnc(-c3ccccc3)cc12` [SB-642124] to `FC(F)(F)c1ccc(/C=C/c2cncnc2Nc2ccc3[nH]c(Cc4ccccc4)nc3c2)cc1` [GW709199], the “%Inh” value falls from 96.5% to 23%.

With `CC(C)(C)c1ccc2nccc(Nc3cccc(O)c3)c2c1` [GW856795] the “%Inh” value was 0%.
